Rows were chosen to be rich in hits. Some 1.9% of all compounds tested hit in one or more screens of this group.
USP2a block = blocks human ubiquitin-specific protease USP2a; O75604; USP2 core, Ub-CHOP2 coupled fluorogenic reporter, 485/531; Potency, µM (series often up to 38.3 µM), for inactives: at the top dose activity change, negative = inhibition, actives largely listed as inhibitors; 0.01% of 330,000 active;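 also: potency is read from the fitted curve at half-maximal effect; plate controls were DMSO wells for no effect and full inhibition by NEM control for full effect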
Target sequence (O75604 whole entry, looked up): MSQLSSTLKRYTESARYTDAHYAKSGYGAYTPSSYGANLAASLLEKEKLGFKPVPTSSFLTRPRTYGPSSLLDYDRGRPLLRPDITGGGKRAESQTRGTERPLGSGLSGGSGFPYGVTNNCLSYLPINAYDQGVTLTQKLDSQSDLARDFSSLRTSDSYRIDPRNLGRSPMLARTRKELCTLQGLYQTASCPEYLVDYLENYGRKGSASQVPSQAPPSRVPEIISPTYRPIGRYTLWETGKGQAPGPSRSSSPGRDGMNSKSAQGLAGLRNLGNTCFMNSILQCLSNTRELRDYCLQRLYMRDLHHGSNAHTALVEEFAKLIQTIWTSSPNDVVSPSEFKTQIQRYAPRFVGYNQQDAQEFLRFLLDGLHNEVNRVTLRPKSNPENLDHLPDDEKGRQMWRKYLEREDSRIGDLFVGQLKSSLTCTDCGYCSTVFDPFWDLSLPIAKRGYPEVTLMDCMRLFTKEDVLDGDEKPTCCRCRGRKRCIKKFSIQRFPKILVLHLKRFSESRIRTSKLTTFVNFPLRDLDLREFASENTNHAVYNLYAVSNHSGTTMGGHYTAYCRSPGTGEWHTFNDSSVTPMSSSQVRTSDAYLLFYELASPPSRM
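Deubiquitinase activity read as fluorescence (485/531 nm) after Ub-CHOP2 cleavage activates the enterokinase reporter on its substrate; USP2 core 10nM, Ub-CHOP2 and substrate 25nM each, 30min compound preincubation then 60min RT; data normalized to NEM, curves fitted.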
Pin1 inhibitor = inhibitors of human Pin1. Q13526. Pin1 FP peptide displacement, HiFluor488, 10 min. Potency, µM (titrated, usually from 115 µM), for inactives: at the top dose activity, negative = inhibition, usual class: inhibitors. 0.009% of 390,000 active; active = well fitted inhibition curve with a large enough effect in the polarisation, with a control signal flat, not every such curve was filed as active; inconclusive = small, poorly fitted or top-dose-only effect, or effect the other way, or a change in a side signal; inactive = no such curve, though single readings can be large or run the other way; the % refers to the polarisation; also: potency is read from the fitted curve at half-maximal effect; % is scaled to controls: 0 for no effect and ±100 for the full control effect
IL2 activator = activates IL-2 in a cell-based reporter assay; IL-2 activation reporter assay, cell-based qHTS; stimulated with anti-CD3/CD4/CD28 beads; in transgenic mouse T cells; activation, % (series mostly up to about 46 µM); 0.065% of 360,000 active; AID 652025; in the data active = activation above about 50%; inconclusive = mostly about 30% to 49%; also: 0% is about no effect
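Readout is EGFP and DsRed signal by fluorescent plate cytometry after 18 h at 37 degrees C. Transgenic mouse T cells (750/well) received compound for 60 min before bead stimulation (anti-CD3, anti-CD4, anti-CD28); memory T cells served as non-tolerant control.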
PKM2 activator = activators of human pyruvate kinase M2. P14618. purified PKM2, Kinase-Glo ATP luminescence, activation; response scale: 0% is enzyme alone, no compound. Potency, µM (titrated, usually from 57.5 µM), for inactives: top-dose activation, actives largely listed as activators. 0.34% of 260,000 active. AID 1631; also: potency is read from the fitted curve at half-maximal effect; % is scaled to controls: 0 for no effect and ±100 for the full control effect; nearly all actives have a fitted effect of over 55% in size
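ATP formation by purified human PK-M2, quantified via coupled luciferase luminescence after 1 h at room temperature with 0.1 mM ADP and 0.5 mM PEP final.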
a7 integrin act = activates integrin-mediated alleviation for muscular dystrophy | 0.064% of 350,000 active | Potency, µM (titrated, usually from 38.3 µM), without a hit: at the top dose activation, usual class: activators | alpha7betagal myoblasts, beta-gal FDG fluorescence, 48 h;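 also: potency is read from the fitted curve at half-maximal effect; 100% = response of the positive control SU9516; nearly all actives have a fitted effect of over 60% in size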
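alpha7betagal+/- myoblasts (passage 13, 250/well) treated 48 h at 37C with compounds at 1:260 dilution of DMSO stock. Lysed, then beta-galactosidase activity read as FDG fluorescence (ex 480/em 540) after 30 min, with pre-read for autofluorescence.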
ClpP mod = qHTS Assay for Activators of ClpP. purified B. subtilis ClpP, FRET peptide cleavage, 20 min. Potency, µM (top dose mostly 57.5 µM), for the others: top-dose activity change, negative = active. 1.9% of 340,000 active. AID 651965, 2013; active = well fitted falling curve with a large enough effect; inconclusive = small, poorly fitted or top-dose-only effect; inactive = no such curve, though single readings can be large or run the other way; also: potency is read from the fitted curve at half-maximal effect; the source files actives as falling curves though it sought activators and does not explain the sign; nearly all actives have a fitted effect of over 65% in size
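Buffer: 100 mM Tris/HCl pH8, 100 mM KCl, 0.05% low protease BSA, 2.5% glycerol, 0.01% Tween-20. ClpP 10 microg/mL final; 20 min RT; delta FRET normalized to ADEP and DMSO controls.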
* hit, by the source's call; ? = inconclusive; · = no result shown; [ ] = another dose, or the depositor's remark. Unless noted, calls follow the shape of the dose curve; as a rule, active = well fitted curve in the direction sought with a large enough effect; inconclusive = small, poorly fitted or top-dose-only effect, or another doubt; inactive = no such curve, though single readings can be large; an effect the other way counts as inactive or inconclusive.

SMILES	USP2a block	Pin1 inhibitor	IL2 activator	PKM2 activator	a7 integrin act	ClpP mod
CC(OC(=O)c1cc(-c2cccnc2)nc2ccccc12)C(=O)Nc1ccc2ccccc2c1 (stereo unspecified)	0.0%	?	4.5	-1.5%	1.12µM*	-1.2%
CCOc1ccc2nc(NC3=NC(C)(C)C=C(C)N3)nc(C)c2c1	-4.1%	7.4%	-3.3	-8.4%	-54.7%	-4.1%
CN(C)c1cccc(S(=O)(=O)N2CCN(S(=O)(=O)c3ccc4c(c3)OCCO4)CC2)c1	·	-10.2%	·	·	·	·
COc1ccc(C2Nc3ccccc3C(=O)N2Cc2ccccc2)cc1COc1ccc(F)cc1 (stereo unspecified)	·	-3.7%	·	·	·	·
Clc1ccc(/C=N/NC2=Nc3cccc4cccc2c34)cc1	8.8%	?	69.6*	-5.4%	-25.0%	1.1%
CNc1cc([N+](=O)[O-])ccc1OCc1ccccc1	0.0%	-11.0%	-2.2	0.7%	4.47µM*	0.5%
O=C(Nc1ccccc1Sc1ccccc1)c1cnn2c1NC(=C1CC1)C=C2C(F)F	·	3.1%	·	·	·	-23.1%
CCCn1c(C)nc2c(Nc3ccccc3)nc(C)nc21	·	·	·	2.6%	·	·
Cc1ccccc1/C=C1\OC(=O)c2ccccc21	0.8%	7.0%	-4.5	-1.8%	5.2%	28.2µM*
COc1cc(OC)c(/C=C/c2nc3ccccc3o2)c(OC)c1	·	·	·	·	·	-0.5%
COC(=O)c1sc2cccc(F)c2c1S(=O)(=O)Nc1cc(C)c(Cl)cc1OC	·	-4.8%	·	·	·	1.1%
COc1ccc(S(=O)(=O)N2CCOCC2)cc1NC(=O)Cc1ccsc1	1.1%	10.3%	1.7	·	41.0%	20µM*
O=C1COc2ccc(S(=O)(=O)N3CCc4ccccc43)cc2N1	-13.0%	-12.0%	1.6	14.1µM*	-28.3%	0.6%
COc1cc(-c2nc3ccccn3c2NCC2CCCO2)ccc1O (stereo unspecified)	0.2%	-8.2%	-2.9	-2.5%	-3.7%	25.1µM*
CCN1CCN(C(=S)Nc2ccc3nc(N4CCN(CC)CC4)cc(C)c3c2)CC1	2.5%	2.7%	-5.3	16.2%	-41.4%	?
COc1cccc(C2C(C#N)=C(NC(=O)NCc3ccccc3)Oc3ccc4ccccc4c32)c1 (stereo unspecified)	·	17.1%	·	·	·	·
CC(C)(C)c1ccc(C(=O)OCC(=O)Nc2sc3c(c2C#N)CCC3)cc1	4.3%	7.8%	-3.0	-19.5%	5.01µM*	-3.5%
O=C(Nc1ccccc1)c1sc2cc(C(F)(F)F)cnc2c1-c1cccs1	-0.7%	24.9%	0.3	-4.4%	0.0%	31.6µM*
N#Cc1c(/N=C/c2ccc(-c3ccc(C(=O)O)c(Cl)c3)o2)sc2c1CCCC2	2.2%	-2.9%	1.5	·	0.2%	35.5µM*
CCCCc1nc2ccccc2c(NC(=O)CNC(C)(C)C)c1CCC	·	5.2%	1.5	5.4%	-38.5%	1.1%
CCOC(=O)c1c(-c2ccccc2)oc2ccc(OCc3ccc(C)cc3)cc12	·	1.2%	·	·	·	4.3%
C/C(CC(=O)Nc1ccc(Cl)c(C(F)(F)F)c1)=N\NC(=O)c1cnccn1	-7.4%	1.8%	-0.1	6.4%	4.47µM*	0.2%
CCCn1c(-c2ccc(F)cc2)nc2c(N3CCN(C)CC3)nc(C)nc21	·	·	·	1.2%	·	·
CC1CCCN(c2oc(-c3cccc4ccccc34)nc2C#N)C1 (stereo unspecified)	1.9%	-9.0%	-2.2	-0.5%	-7.9%[7.66 µM]	3.16µM*
CC(=O)COc1ccc2c3c(c(=O)oc2c1C)CCCCC3	3.3%	-3.8%	0.6	-0.3%	-39.3%	25.1µM*
Oc1ccccc1-c1nc2c3ccccc3c3ccccc3c2[nH]1	-12.9%	?	-3.5	-0.6%	24.5%	3.8%
O=c1cc(CSc2nnc(COc3ccccc3Cl)o2)nc2sccn12	-4.1%	4.9%	-2.1	25.1µM*	22.2%	-0.4%
